# Screens from PubChem BioAssay.
# C diff growth – C. difficile growth inhibition. Clostridium difficile clinical isolate growth, OD600, 24 h; hits give low values. AID 1259249. hit rate 0.25% among 86,000. growth activity, negative = inhibition, % at 16 µg/mL (by protocol);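 active = mean growth activity at or below -80% and every replicate also at or below -80%; inconclusive = mean at or below -80% but some replicate above -80%; inactive = mean growth activity above -80%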
# Pf Dd2 growth – P. falciparum Dd2 growth inhibition. activity change, % at 10 µM. SYBR Green, 72 h; hits give low values. hit rate 2.3% among 94,000; in the data active = activity change below about -80%; inconclusive = no clear call, values can overlap the other calls
# T cruzi growth-1 – blocks T. cruzi growth in NIH3T3 culture; T. cruzi beta-gal in NIH3T3, GalScreen luminescence, 90 h; inhibition, % at 8.34 µM; hit rate 5.9% among 77,000;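 active = mean inhibition above about 93%, with at least 55% of replicates each passing it, limit read from the data, passing the limit was not always enough; inconclusive = only one of those two conditions holds; inactive = neither condition holds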
# T cruzi growth-2 – blocks T. cruzi growth in NIH3T3 host cells. shares compounds with T cruzi growth-1. T. cruzi beta-gal in NIH3T3, GalScreen luminescence, 90 h. AID 651739. inhibition, % at 8.35 µM. hit rate 72% among 5,600;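 active = mean replicate inhibition above about 95% and at least 55% of replicates individually reaching it, limit read from the data; inconclusive = only one of the two criteria is met; inactive = neither criterion is met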
# T cruzi growth-3 – blocks T. cruzi growth in NIH3T3 host cells; shares compounds with T cruzi growth-1; AID 651740; T. cruzi beta-gal in NIH3T3, GalScreen luminescence, 90 h; hit rate 21% among 5,600; inhibition, % at 2.09 µM;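 active = mean inhibition above about 95%, with at least 55% of replicates also reaching it, limit read from the data; inconclusive = meets just one of the two conditions; inactive = meets neither condition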
# NIH3T3 tox – NIH/3T3 (mouse) viability loss | shares compounds with T cruzi growth-1 | hit rate 14% among 5,600 | NIH/3T3 viability, CellTiter-Glo ATP luminescence, 90 h | cytotoxicity (signal decrease), % at 8.35 µM;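 active = mean signal decrease across replicates above about 35% based on untreated-well scatter, with enough replicates individually passing, limit read from the data; inconclusive = no rule stated though some were filed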
# NIH3T3 tox 2 – cytotoxicity in mouse NIH/3T3 fibroblasts; AID 651744; inhibition, % at 24.9 µM; shares compounds with T cruzi growth-1; hit rate 56% among 5,600; NIH/3T3 viability, CellTiter-Glo ATP luminescence, 90 h;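 active = mean loss of cell viability signal at or above a set limit, and enough replicates individually reaching it; inconclusive = meets only the mean limit or only the replicate share; inactive = meets neither condition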
# Hits are given with their value; – = inactive; ? = inconclusive; · = no result given. An excerpt weighted towards active compounds, which were near 6.8% of everything screened.
SMILES,C diff growth,Pf Dd2 growth,T cruzi growth-1,T cruzi growth-2,T cruzi growth-3,NIH3T3 tox,NIH3T3 tox 2
CCCC#Cc1ccc2c(c1)O[C@H](CN(C)C(=O)c1ccccc1)[C@H](C)CN([C@H](C)CO)S2(=O)=O,–,–,98,107,–,–,58
C[C@@H]1CN([C@@H](C)CO)S(=O)(=O)c2ccc(Br)cc2O[C@H]1CN(C)Cc1ccccc1F,–,–,·,·,·,·,·
COc1ccc(S(=O)(=O)Nc2ccc3c(c2)C(=O)N([C@H](C)CO)C[C@@H](C)[C@H](CN(C)S(=O)(=O)c2cn(C)cn2)OCCCC[C@@H](C)O3)cc1,–,–,–,·,·,·,·
COc1ccccc1C#Cc1ccc([C@@H]2[C@@H](C#N)N(C(=O)C3CCC3)[C@H]2CO)cc1,–,–,97.3,104.0,110.7,–,–
C[C@@H]1CN([C@@H](C)CO)C(=O)Cc2cc(NS(=O)(=O)c3ccccc3)ccc2O[C@@H]1CN(C)C,–,–,·,·,·,·,·
Cc1noc(C)c1S(=O)(=O)Nc1ccc2c(c1)CC(=O)N([C@@H](C)CO)C[C@@H](C)[C@H](CN(C)C(=O)Nc1cccc3ccccc13)O2,–,–,–,·,·,·,·
C[C@H]1CN([C@@H](C)CO)C(=O)c2cccc(NC(=O)Nc3ccc(F)cc3)c2O[C@H]1CN(C)C(=O)Nc1cccc2ccccc12,–,–,–,·,·,·,·
CN(C)c1ccc2c(c1)[C@H]1C[C@H](CC(=O)NCc3ccc(Oc4ccccc4)cc3)O[C@H](CO)[C@H]1O2,–,-90.3,134.6,–,–,–,55.6
COc1cccc(S(=O)(=O)N2CCCCN3[C@H](CO)[C@@H](c4ccc(-c5cccnc5)cc4)[C@@H]3C2)c1,–,–,–,·,·,·,·
C[C@@H]1CN([C@H](C)CO)C(=O)c2cccc(NC(=O)NC3CCCCC3)c2O[C@H]1CN(C)Cc1ccc(C(=O)O)cc1,–,–,–,·,·,·,·
O=C(C1CCCC1)N1CCCCN2[C@H](CO)[C@@H](c3ccc(C#CC4(O)CCCC4)cc3)[C@H]2C1,–,–,104,–,–,–,–
C[C@H]1CN([C@@H](C)CO)C(=O)c2cccc(NC(=O)c3ccc(-c4nccs4)cc3)c2O[C@H]1CN(C)C(=O)Nc1ccc2c(c1)OCO2,·,–,–,·,·,·,·
C[C@H](CO)N1C[C@H](C)[C@@H](CN(C)Cc2ccccc2C(F)(F)F)OCc2ccccc2-c2ccccc2C1=O,–,–,·,·,·,·,·
O=S(=O)(c1ccccc1)N1CCCCN2[C@H](CO)[C@H](c3ccc(-c4ccccc4F)cc3)[C@H]2C1,–,–,–,·,·,·,·
C[C@@H]1CN([C@H](C)CO)S(=O)(=O)c2ccc(C#CC3CC3)cc2O[C@H]1CN(C)C(=O)Nc1cc(F)ccc1F,·,–,–,·,·,·,·
C[C@@H]1CCCCO[C@@H](CN(C)C(=O)Nc2ccc3c(c2)OCO3)[C@H](C)CN([C@H](C)CO)C(=O)c2cc(NC(=O)Nc3ccc(C(F)(F)F)cc3)ccc2O1,–,–,–,·,·,·,·
O=C(C[C@@H]1CC[C@@H](NC(=O)c2ccncc2)[C@@H](CO)O1)NCc1ccncn1,–,–,·,·,·,·,·
COc1ccc(-c2ccc([C@H]3[C@@H](CO)N4CCCCN(C(=O)c5ccc6c(c5)OCO6)C[C@H]34)cc2)cc1,–,–,101,104,–,49,104
CCCC#Cc1ccc2c(c1)O[C@@H](CN(C)C(=O)C1CC1)[C@H](C)CN([C@@H](C)CO)S2(=O)=O,–,–,–,·,·,·,·
COCC#Cc1ccc2c(c1)O[C@H](CN(C)C(=O)c1ccccc1)[C@@H](C)CN([C@H](C)CO)S2(=O)=O,–,–,–,·,·,·,·
COc1cccc(-c2ccc3c(c2)O[C@H](CN(C)Cc2cccnc2)[C@@H](C)CN([C@H](C)CO)S3(=O)=O)c1,–,–,113,98,108,64,86
C[C@H]1CN([C@@H](C)CO)S(=O)(=O)c2ccc(C3=CCCCC3)cc2O[C@H]1CN(C)C(=O)Cc1ccccc1,–,–,–,·,·,·,·
C[C@@H]1CN([C@H](C)CO)C(=O)c2cc(N(C)C)ccc2O[C@@H]1CN(C)Cc1ccc(-c2ccccc2)cc1,–,–,–,·,·,·,·
O=C(Nc1ccc(Cl)cc1)N1[C@@H]2CNC[C@H]1C2c1ccc(-c2ccccc2)cc1 (stereo not given in full),–,–,·,·,·,·,·
CN1c2ccc(-c3cccc(C#N)c3)cc2[C@@H]2[C@@H](CCN2S(=O)(=O)c2ccccc2)[C@H]1CO,–,–,97,98,109,52,76
SMILES,C diff growth,Pf Dd2 growth,T cruzi growth-1,T cruzi growth-2,T cruzi growth-3,NIH3T3 tox,NIH3T3 tox 2
C[C@H](CO)N1C[C@H](C)[C@@H](CN(C)Cc2ccccc2)Oc2c(cccc2N(C)C)C1=O,–,–,–,·,·,·,·
OC[C@H]1Nc2ccc(C#Cc3ccc(F)cc3)cc2[C@@H]2[C@H]1CCN2Cc1ccc2c(c1)OCO2,–,–,?,102.7,97.3,40.4,103.5
C[C@@H]1CN([C@H](C)CO)C(=O)c2cccc(NC(=O)NC3CCCCC3)c2O[C@@H]1CN(C)Cc1ccc(-c2ccccc2)cc1,–,–,115,101,–,–,?
C[C@H]1CN([C@@H](C)CO)S(=O)(=O)c2ccc(C3=CCCCC3)cc2O[C@H]1CN(C)C(=O)C1CCCCC1,–,–,122.7,104.5,–,–,107.3
COc1ccc(S(=O)(=O)N(C)C[C@H]2OCCCC[C@@H](C)Oc3ccc(NC(=O)Nc4ccc(F)cc4)cc3C(=O)N([C@H](C)CO)C[C@H]2C)cc1,–,–,?,·,·,·,·
C[C@H](CO)N1C[C@H](C)[C@H](CN(C)Cc2ccc(Cl)c(Cl)c2)OCCCC[C@H](C)Oc2ccc(NC(=O)C3CCCCC3)cc2C1=O,–,–,–,·,·,·,·
CCC(=O)Nc1ccc2c(c1)OC[C@H](C)N(C(=O)COC)C[C@H](C)[C@H](OC)CN(C)C2=O,–,–,–,·,·,·,·
O=C(c1ccccc1F)N1CC(=O)N2[C@@H](CO)[C@@H](c3ccc(-c4cccnc4)cc3)[C@@H]2C1,–,–,·,·,·,·,·
C[C@@H]1CCCCO[C@H](CN(C)S(=O)(=O)c2cn(C)cn2)[C@@H](C)CN([C@H](C)CO)C(=O)c2cc(NS(=O)(=O)c3ccccc3)ccc2O1,–,–,–,·,·,·,·
CCCNC(=O)N(C)C[C@@H]1Oc2cc(C#Cc3cccc(F)c3)ccc2S(=O)(=O)N([C@@H](C)CO)C[C@@H]1C,–,–,117,110,–,–,83
C[C@@H]1CCCCO[C@@H](CN(C)C(=O)CCC(F)(F)F)[C@H](C)CN([C@H](C)CO)C(=O)c2cc(NS(=O)(=O)c3ccc(Cl)cc3)ccc2O1,·,–,–,·,·,·,·
C[C@H]1CCCCO[C@H](CN(C)C(=O)Nc2cccc3ccccc23)[C@@H](C)CN([C@@H](C)CO)C(=O)c2cc(NC(=O)CCC(F)(F)F)ccc2O1,–,–,–,·,·,·,·
COc1ccc2c3c([nH]c2c1)[C@@H](CO)N(Cc1nccs1)CC31CN(Cc2nccs2)C1,–,–,·,·,·,·,·
O=C(Cc1ccccc1)OC(COCc1ccccc1)C(=O)NCc1ccccc1 (stereo not given),–,·,·,·,·,·,·
C[C@H]1CN([C@@H](C)CO)C(=O)c2cccc(NC(=O)c3nc4ccccc4s3)c2O[C@@H]1CN(C)Cc1ccc(C(=O)Nc2ccccc2N)cc1,·,-89.5,105.8,107.3,–,–,?
O=C(NC1CCC1)[C@@H]1N[C@@H]2c3ccc(-c4cccc(F)c4)c(=O)n3C[C@@H]2[C@H]1CO,–,–,–,·,·,·,·
